Screening data (PubChem BioAssay)
PLK1 PBD inh: blocks phosphopeptide binding to human PLK1 polo-box domain. 360,000 compounds, 2.8% hits. P53350. Plk1 PBD binding of FITC phosphopeptide, fluorescence polarization. Potency, µM, for the others: max response, negative = inhibition, hits mostly inhibitors; further: series mostly up to about 57 µM; nearly all actives have a fitted effect of over 65% in size
12-LOX inh: ALOX12 (human) lipoxygenase inhibition; P18054; purified 12hLO, xylenol orange hydroperoxide absorbance; Potency, µM (series often up to 108 µM), for inactives: top-dose activity change, negative = inhibition, usual class: inhibitors; 580,000 compounds, 1.1% hits; AID 1671190
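Hydroperoxide product was detected by ferrous iron/xylenol orange as the 573 to 405 nm absorbance ratio. Arachidonic acid at 40 uM (final) was turned over for 30 min at room temperature by 150 nM human 12hLO, pH 7.0 Hepes buffer, after 15 min compound preincubation.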
Sfp inh: blocks B. subtilis Sfp PPTase activity; 310,000 compounds, 3.5% hits; AID 1490; Biochemical Sfp PPTase activity, qHTS; Q9F4F7; Potency, µM, for the others: largest response in the series, negative = inhibition, usual class: inhibitors;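 further: the enzyme is Sfp with the accession as filed and its product quenches rhodamine fluorescence; 0% = enzyme reaction without inhibitor and -100% = no enzyme wells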
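With Hepes-Na pH 7.6 buffer containing 10 mM MgCl2, Sfp (15 nM) modified BHQ-2-YbbR (12.5 uM) using rhodamine-CoA (5 uM). Two reads 30 minutes apart at 525/598 nm yielded each well's rate.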
VDR inhibitor: inhibitors of human vitamin D receptor | P11473 | VDR-SRC2-3 peptide fluorescence polarization, 2 h | Potency, µM, without a hit: max response, negative = inhibition, usual class: inhibitors | 400,000 compounds, 0.93% hits | AID 504847
Target sequence (P11473 whole entry, looked up): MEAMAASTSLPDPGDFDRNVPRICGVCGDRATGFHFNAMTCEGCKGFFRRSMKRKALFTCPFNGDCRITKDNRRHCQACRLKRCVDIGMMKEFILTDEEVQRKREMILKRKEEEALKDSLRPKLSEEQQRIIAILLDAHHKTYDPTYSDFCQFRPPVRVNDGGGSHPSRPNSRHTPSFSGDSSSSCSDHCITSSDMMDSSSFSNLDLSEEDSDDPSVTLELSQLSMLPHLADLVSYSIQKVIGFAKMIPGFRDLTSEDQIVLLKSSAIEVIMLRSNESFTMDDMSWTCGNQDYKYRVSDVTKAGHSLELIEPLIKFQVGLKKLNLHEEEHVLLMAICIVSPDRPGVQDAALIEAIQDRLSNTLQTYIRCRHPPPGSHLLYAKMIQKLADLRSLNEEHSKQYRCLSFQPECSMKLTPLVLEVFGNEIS
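After 23 nl compound addition and a short centrifugation, plates sat for 2 hours at ambient temperature; polarization of fluorescence then indicated loss of VDR binding to peptide SRC2-3.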
* = called active by the depositor; ! = not confirmed by another sample. Hits are enriched below; roughly 4.2% of the tested compounds scored in any of these assays. The call rests on the fitted dose curve; in most records, active means well fitted curve in the direction sought with a large enough effect; inconclusive means small, poorly fitted or top-dose-only effect, or another doubt; inactive means no such curve, though single readings can be large; an effect the other way counts as inactive or inconclusive. Unless noted, on the % scale 0 is the no-effect control and ±100 the full control effect; potency means the concentration at half of the fitted maximal effect.

COc1ccc(CNC(=O)CSc2nc(-c3ccccc3)cc(-c3cccs3)c2C#N)cc1 was read as PLK1 PBD inh -9.4%, 12-LOX inh -27.5%, Sfp inh -28.9% and VDR inhibitor 4.0%.
`CCC(=O)Nc1ccc(-c2c(-c3ccc(C)cc3)nn(-c3ccc(F)cc3)c2OC(C)=O)cc1` gave 12-LOX inh 2.6%.
For CCNC(=O)/C(C#N)=C/c1c(N2CCN(c3ccc(OC)cc3)CC2)nc2c(C)cccn2c1=O the results were PLK1 PBD inh 23.8µM*, 12-LOX inh -29.4%, Sfp inh -6.5% and VDR inhibitor inconclusive.
Screening NCc1csc(Nc2nncc3ccccc23)n1 returned PLK1 PBD inh 1.2% and 12-LOX inh -8.2%.
CCCn1c(N)c(C(=S)NC(=O)C2CC2)c(=O)n(C)c1=O was read as PLK1 PBD inh -8.9%, Sfp inh 50.1µM* and VDR inhibitor inconclusive.
Cc1ccc(NNC(=O)Nc2ccc(Cl)cc2)nn1 was read as PLK1 PBD inh 5.97µM*, 12-LOX inh -21.8%, Sfp inh 8.91µM* and VDR inhibitor 17.8µM*.
Cc1ccc(CNC(=O)c2sc(C(C)C)nc2C)cc1 was read as 12-LOX inh -20.5%.
Screening CN(C)Cc1nc(-c2cn(C)c3ccccc23)no1 returned Sfp inh -17.9% and VDR inhibitor 12.9%.
Screening CN(Cc1cccs1)C(=O)c1cc(S(=O)(=O)N2CCOCC2)ccc1F returned PLK1 PBD inh 0.3%, 12-LOX inh -20.9% and VDR inhibitor 13.9%.
Cc1nn(-c2ccc(Cl)cc2)c(Cl)c1/C=N/NC(=O)c1ccc(NS(=O)(=O)c2cccs2)cc1 was read as PLK1 PBD inh 23.8µM*, 12-LOX inh -24.8% and VDR inhibitor inconclusive.
Screening COc1ccc(OCC(=O)Nc2ccc(C)c(S(=O)(=O)N(C)C)c2)cc1 returned PLK1 PBD inh -18.7%, 12-LOX inh -20.8%, Sfp inh -2.4% and VDR inhibitor 16.3%.
COC(=O)C1=C(O)/C(=C\c2ccc(CNC(=O)C(=O)Nc3ccc(C)cc3)o2)N=C1C was read as PLK1 PBD inh -27.8%, 12-LOX inh inconclusive, Sfp inh 12.6µM* and VDR inhibitor 16.5%.
`Cc1ccc(S(=O)(=O)CCc2nc3ccccc3s2)cc1` gave PLK1 PBD inh 23.8µM*, 12-LOX inh -25.7%, Sfp inh inconclusive and VDR inhibitor -0.5%.
`CC(C)(C)C1CCc2c(sc(NC(=O)C3CC=CCC3C(=O)O)c2C#N)C1` (centres undefined) gave PLK1 PBD inh 21.2µM*, 12-LOX inh -25.1%, Sfp inh 9.6% and VDR inhibitor inconclusive.
For CC(C)(C)c1cc(=O)n2[nH]c(N)nc2n1 the results were PLK1 PBD inh -9.8%, 12-LOX inh 5.0%, Sfp inh inconclusive and VDR inhibitor 9.7%.
For COc1ccc(C(=O)NC(=S)Nc2ccc(S(=O)(=O)Nc3cc(OC)nc(OC)n3)cc2)cc1 the results were PLK1 PBD inh -26.0%, 12-LOX inh 7.08µM*, Sfp inh -5.9% and VDR inhibitor 15.3%.
For CCn1c(O)c(/C=N/n2cnnc2)sc1=S the results were PLK1 PBD inh -24.0%, 12-LOX inh inconclusive, Sfp inh 44.7µM* and VDR inhibitor -1.9%.
O=C1CSC(=Nc2ccc(Cl)cc2)N1Cc1ccco1 was read as PLK1 PBD inh -4.0%, 12-LOX inh 85.4%, Sfp inh inconclusive and VDR inhibitor -15.5%.
`O=C(CNCC1CCCO1)Nc1ccc(N2CCCCCC2)cc1` (centres undefined) gave PLK1 PBD inh -2.5%, 12-LOX inh 17.9%, Sfp inh 56.2µM* and VDR inhibitor -0.2%.
For CC1CN(C2CCN(S(=O)(=O)c3ccc4ccccc4c3)CC2)CC(C)O1 (centres undefined) the results were PLK1 PBD inh -10.0%, 12-LOX inh -18.0%, Sfp inh 31.6µM* and VDR inhibitor 0.9%.
For O=C(Oc1ccc2ccc(=O)oc2c1)c1ccccc1 the results were PLK1 PBD inh -0.1%, 12-LOX inh 0.0%, Sfp inh -6.0% and VDR inhibitor 7.7%.
Screening COc1cccc(-c2cc(C(=O)Nc3nc4ccccc4s3)c3ccccc3n2)c1 returned PLK1 PBD inh inconclusive, 12-LOX inh inconclusive, Sfp inh 39.8µM* and VDR inhibitor 13.7%.
For Cc1noc2c(NCC3CCOCC3)cc(-c3ccc(F)cc3)nc12 the results were 12-LOX inh 56.2µM*.
Screening O=C([C@H]1C[C@H](Oc2ccccc2)CN1C(=O)c1ccoc1)N1CCOCC1 returned 12-LOX inh 16.3%.
`CCN1C/C(=C/c2sccc2C)c2nc3ccccc3c(C(=O)O)c2C1` gave PLK1 PBD inh -11.1%, 12-LOX inh inconclusive, Sfp inh -5.5% and VDR inhibitor -6.0%.
CCC(C)c1ccc(O)c(N)c1 (centres undefined) was read as PLK1 PBD inh -2.4%, 12-LOX inh inconclusive, Sfp inh 50.1µM* and VDR inhibitor -7.5%.
`CCC(=O)N1CCc2cc(S(=O)(=O)NCCC(=O)Nc3cc(C)cc(C)c3)ccc21` gave PLK1 PBD inh 26.7µM*, 12-LOX inh -9.0%, Sfp inh 13.2% and VDR inhibitor -7.5%.
Screening COc1ccc2c(C)c(CC(=O)N3CCN(C(=O)C4COc5ccccc5O4)CC3)c(=O)oc2c1C (centres undefined) returned PLK1 PBD inh 3.36µM*, 12-LOX inh -29.5%, Sfp inh 14.0% and VDR inhibitor inconclusive.
For COc1ccc(CN(C)C(=O)Cn2cc(C)c(=O)[nH]c2=O)cc1OC the results were PLK1 PBD inh 26.7µM*, 12-LOX inh -3.5% and VDR inhibitor -27.4%.
`CNc1nc(-c2[nH]c(C)c(C(=O)OC)c2C)cs1` gave 12-LOX inh 20µM*.
For O=C(COc1ccc(Cl)cc1)Nc1ncc([N+](=O)[O-])s1 the results were PLK1 PBD inh -19.0%, 12-LOX inh -9.6%, Sfp inh -2.8% and VDR inhibitor 12.9%.
`O=C(O)c1cc([N+](=O)[O-])cc2ccccc12` gave PLK1 PBD inh 18.9µM*, 12-LOX inh inconclusive and VDR inhibitor -4.7%.
CCCSc1cc(NCCOC(=O)CCC)c([N+](=O)[O-])c2nonc12 was read as PLK1 PBD inh 16.8µM*, 12-LOX inh inconclusive, Sfp inh -17.6% and VDR inhibitor inconclusive.
Screening CCCC(=O)N(c1ccc2oc(C)c(C(C)=O)c2c1)S(=O)(=O)c1ccc(C)cc1 returned 12-LOX inh -21.0% and VDR inhibitor -1.7%.
For COc1ccc(Br)cc1C(=O)Nc1ccccc1N1CCN(C(=O)c2ccccc2)CC1 the results were PLK1 PBD inh 23.8µM*, 12-LOX inh -27.4%, Sfp inh 16.0% and VDR inhibitor 6.0%.
Screening COc1ccc(N2C(=S)N(C(=O)c3ccccc3)C(=Nc3ccccc3)C2=Nc2ccccc2)cc1 returned PLK1 PBD inh 21.2µM*, 12-LOX inh 6.0% and VDR inhibitor inconclusive.
CCCCn1c(SCC(=O)NC(C)CC)nc2ccc(N3CCOCC3)cc2c1=O (centres undefined) was read as PLK1 PBD inh -2.0%, 12-LOX inh -3.2%, Sfp inh 56.2µM* and VDR inhibitor -16.9%.
